{"source": "paper PMC5700166", "data": [{"biological_target": "T1, GST-Nv-NF-kB (Ser allele) (Nematostella vectensis, UniProt A7UNT2 2-411)", "T1 sequence": "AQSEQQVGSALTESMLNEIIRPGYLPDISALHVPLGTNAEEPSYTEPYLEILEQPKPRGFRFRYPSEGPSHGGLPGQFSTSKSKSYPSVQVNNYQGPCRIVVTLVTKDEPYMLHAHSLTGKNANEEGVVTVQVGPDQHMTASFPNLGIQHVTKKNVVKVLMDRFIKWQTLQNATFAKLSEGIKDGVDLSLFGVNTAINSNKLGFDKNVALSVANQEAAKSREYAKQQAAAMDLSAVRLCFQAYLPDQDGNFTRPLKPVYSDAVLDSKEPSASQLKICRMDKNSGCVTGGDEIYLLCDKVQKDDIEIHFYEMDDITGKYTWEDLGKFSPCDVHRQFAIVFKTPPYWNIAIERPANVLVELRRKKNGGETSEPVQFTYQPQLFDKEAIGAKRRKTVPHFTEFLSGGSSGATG", "experiment": "protein-binding microarray (PBM); PBM: ~300 nM protein, 6 mM HEPES pH 7.8, 80 mM KCl, 0.5 mM EDTA, 0.5 mM EGTA, 6% glycerol, 35 ng/ul poly-dIdC, 1% milk, 1 h, room temperature; Ap Aiptasia and Nv Nematostella (sea anemones) / Co Capsaspora / Aq Amphimedon (sponge) / Dm Drosophila / Hu human; RHD is the Rel homology domain; high values mean tight binding", "settings": "dsDNA, one strand shown", "units": {"binding signal": "z-score"}, "values": [{"sequence": "CCGATTAACATCAAATTTACCCCTGATGTTAATCGGGTCTTGATTCGCTTGACGCTGCTG", "binding signal": 5.32}, {"sequence": "CCGATTAACATCAGGGTAATTTATGATGTTAATCGGGTCTTGATTCGCTTGACGCTGCTG", "binding signal": 6}, {"sequence": "CCGATTAACATCAGGGACTTTAATGATGTTAATCGGGTCTTGATTCGCTTGACGCTGCTG", "binding signal": 6.21}, {"sequence": "CCGATTAACATCACCGAACCCCCTGATGTTAATCGGGTCTTGATTCGCTTGACGCTGCTG", "binding signal": 5.24}, {"sequence": "CCGATTAACATCAGAACATCCCCTGATGTTAATCGGGTCTTGATTCGCTTGACGCTGCTG", "binding signal": 6.48}, {"sequence": "CCGATTAACATCAGGAAATACCCTGATGTTAATCGGGTCTTGATTCGCTTGACGCTGCTG", "binding signal": 6.46}, {"sequence": "CCGATTAACATCAGTGTCCCGTTTGATGTTAATCGGGTCTTGATTCGCTTGACGCTGCTG", "binding signal": 1.48}, {"sequence": "CCGATTAACATCAAAAAAACACCTGATGTTAATCGGGTCTTGATTCGCTTGACGCTGCTG", "binding signal": 5.3}, {"sequence": "CCGATTAACATCAAAAGCCCCCATGATGTTAATCGGGTCTTGATTCGCTTGACGCTGCTG", "binding signal": 5.01}, {"sequence": "CCGATTAACATCAGGGATTTTTATGATGTTAATCGGGTCTTGATTCGCTTGACGCTGCTG", "binding signal": 5.24}, {"sequence": "CCGATTAACATCAGGGGGGGGGATGATGTTAATCGGGTCTTGATTCGCTTGACGCTGCTG", "binding signal": 5.68}, {"sequence": "CCGATTAACATCACTAAACCCCCTGATGTTAATCGGGTCTTGATTCGCTTGACGCTGCTG", "binding signal": 6.49}, {"sequence": "CCGATTAACATCAGGGGGGGAGATGATGTTAATCGGGTCTTGATTCGCTTGACGCTGCTG", "binding signal": 4.31}, {"sequence": "CCGATTAACATCACGAAAACCCCTGATGTTAATCGGGTCTTGATTCGCTTGACGCTGCTG", "binding signal": 5.71}]}]}
